Measured values published in PubChem BioAssay AID485364 (National Center for Advancing Translational Sciences (NCATS), 2010).
Hit rate of the full screen: of about 360,000 compounds, about 11,000 (3.1%) were called active. Entries that show only a call come without a potency. Not shown: some 4% with an inconclusive outcome. Calls follow the shape of the dose curve; as a rule, active = well fitted inhibition curve with a large enough effect; inconclusive = small, poorly fitted or top-dose-only effect; inactive = no such curve, though single readings can be large or run the other way. The full list was thinned out, with actives kept by preference.

Biological target: Schistosoma mansoni thioredoxin glutathione reductase (TGR) (UniProt Q962Y6)
Experiment: qHTS Assay for the Inhibitors of Schistosoma Mansoni Peroxiredoxins; also: nearly all actives have a fitted effect of over 60% in size
Conditions: purified TGR, DTNB reduction, TNB absorbance 405 nm; series mostly up to 114 µM
Method in brief: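 Kinetic colorimetric format: TGR-catalysed, NADPH-driven DTNB reduction monitored via TNB absorbance. Enzyme dispensed at 20 nM; compound exposure 15 min at room temperature before reaction start.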
Potency is read from the fitted curve at half-maximal effect.

How did the Potency turn out when `O=C(NCc1ccc(Cl)c(Cl)c1)c1cccnc1` was run?
Its Potency is “inactive”.

`Cc1cccc(Nc2cc(C)nc(-n3nc(C)cc3C)n2)c1` was tested. Which Potency did it give?
Its Potency is “inactive”.

`Oc1c(C(c2ccccc2Cl)N2CCOCC2)sc2nc(-c3ccco3)nn12` (stereo not given) was tested. Which Potency did it give?
The Potency was “inactive”.

`CC(=O)OC1=C(C(C)=O)N(Cc2ccccc2)S(=O)(=O)c2ccccc21` was tested. Which Potency did it give?
The Potency was “inactive”.

Which Potency does the source give for `O=C(CSc1nnc(-c2cccnc2)n1CCc1ccccc1)NCc1ccccc1` here?
Its Potency is “inactive”.

Which Potency does the source give for `CCS(=O)(=O)Nc1ccc(C2=NN(S(=O)(=O)c3ccc(F)cc3)C(c3ccco3)C2)cc1` (stereo not given) here?
The Potency was 44.7 µM (active).

Which Potency does the source give for `O=C1c2ccccc2-c2ncnc3c(N4CCOCC4)cc(N4CCOCC4)c1c23` here?
The Potency was “inactive”.

For `COc1cccc(C(=O)NCC(=O)OCc2cc(=O)n3ccsc3n2)c1`, which Potency is on record?
Its Potency is “inactive”.

`CC(=O)Nc1ccc(N2C(=O)CC(Sc3nccc(C)n3)C2=O)cc1` (stereo not given) was tested. Which Potency did it give?
Its Potency is “inactive”.

Which Potency does the source give for `COc1cc(Cl)c(C)cc1NC(=O)CSc1nnc(-c2cccnc2)n1Cc1ccco1` here?
Its Potency is 44.7 µM (active).

For `O=C(Nc1ncc2c(n1)CC(c1ccco1)CC2=O)c1ccc(Cl)cc1` (stereo not given), which Potency is on record?
The Potency was 44.7 µM (active).

`CCCSc1ncc(Cl)c(C(=O)Nc2c(C(=O)Nc3ccccc3)oc3ccccc23)n1` was tested. Which Potency did it give?
The Potency was “inactive”.

`COc1ccc(C2CC(c3cccs3)=NN2C(=O)CSc2nncs2)cc1OC` (stereo not given) was tested. Which Potency did it give?
The Potency was “inactive”.

For `CCOC(=O)c1ccc(NC(=O)c2c(NCc3cccs3)sc3c2CCCC3)cc1`, which Potency is on record?
Its Potency is “inactive”.

For `O=C1c2ccccc2C(=O)N1CCC(O)C[N+](=O)[O-]` (stereo not given), which Potency is on record?
Its Potency is 28.2 µM (active).

Which Potency does the source give for `COc1ccccc1C(=O)N/C(=C/c1ccco1)C(=O)Nc1ccc(C(=O)O)cc1` here?
The Potency was 50.1 µM (active).

How did the Potency turn out when `CSCC(NS(=O)(=O)c1ccc(C)cc1)C(=O)O` (stereo not given) was run?
The Potency was “inactive”.

With `Cc1ccc(C(=O)COC(=O)C(Cc2c[nH]c3ccccc23)NC(=O)c2ccc(Br)cc2)cc1` (stereo not given) as the molecule, how does the Potency read?
The Potency was “inactive”.

Which Potency does the source give for `O=C(NCc1ccccc1Cl)C(=O)NCC1CCCN1S(=O)(=O)c1cccs1` (stereo not given) here?
Its Potency is “inactive”.

Which Potency does the source give for `COc1ccc(NC(=O)N2CCCn3nc(C)cc32)cc1OC` here?
Its Potency is “inactive”.

Which Potency does the source give for `CCOC(=O)C1(Cc2ccccc2C)CCCN(C(=O)CCc2c(C)noc2C)C1` (stereo not given) here?
The Potency was “inactive”.

Which Potency does the source give for `Cc1cc(C)cc(NS(=O)(=O)c2cc3c(cc2C)NC(=O)CO3)c1` here?
Its Potency is “inactive”.

For `O=C(Cc1ccc(Cl)cc1)NC(=S)Nc1ccccc1O`, which Potency is on record?
Its Potency is “inactive”.

How did the Potency turn out when `CCN(CC(=O)Nc1cccc(S(=O)(=O)N2CCCCC2)c1)Cc1ccccc1` was run?
The Potency was “inactive”.

With `Cc1nnc(SCC(=O)N2CCOCC2)[nH]c1=O` as the molecule, how does the Potency read?
Its Potency is “inactive”.

For `CC[C@]1(c2ccccc2OC)C(=O)N(C(=O)OC)N1C(=O)OC`, which Potency is on record?
The Potency was 31.6 µM (active).

`O=C(c1cccc(S(=O)(=O)Nc2ccccc2Cl)c1)N1CCN(C(=O)c2ccco2)CC1` was tested. Which Potency did it give?
The Potency was 31.6 µM (active).

Which Potency does the source give for `Cc1cc(-c2ccc(C)c(S(=O)(=O)N3c4ccccc4CC3C)c2)on1` (stereo not given) here?
The Potency was “inactive”.

`N#CC1=C(N)C(C#N)(C#N)[C@H](c2ccsc2)[C@H]2COCC=C12` was tested. Which Potency did it give?
Its Potency is 12.6 µM (active).

For `CCC(C(=O)Nc1cc(OC)ccc1OC)n1c(=O)c(C(F)(F)F)nc2ccccc21` (stereo not given), which Potency is on record?
Its Potency is “inactive”.

With `CCOC(=O)c1ccc(N2C(=O)CC(Sc3nc(O)c(CC)c(=O)[nH]3)C2=O)cc1` (stereo not given) as the molecule, how does the Potency read?
Its Potency is “inactive”.

With `COC(=O)/C=C\C(=O)Nc1cccc([N+](=O)[O-])c1` as the molecule, how does the Potency read?
The Potency was 0.794 µM (active).

`COC(=O)c1ccc(CSc2ccccc2C)o1` was tested. Which Potency did it give?
The Potency was “inactive”.

For `Cc1nnc(SCC(=O)NCc2ccccc2Cl)c2nn(-c3ccccc3)c(C)c12`, which Potency is on record?
The Potency was “inactive”.

How did the Potency turn out when `Cc1ccc2c(=O)cc(C(=O)Nc3sc4c(c3C(=O)NCc3cccnc3)CCCC4)oc2c1` was run?
The Potency was “inactive”.

Which Potency does the source give for `O=C(CNC(=O)Cc1ccccc1)N=Nc1c(O)[nH]c2ccc(Br)cc12` here?
The Potency was “inactive”.

`COc1ccc(CNC(=O)Cc2coc3ccc(C(C)C)cc23)cc1` was tested. Which Potency did it give?
The Potency was “inactive”.

How did the Potency turn out when `Cn1c(C(=O)N2CCC(C(N)=O)CC2)cc2c(=O)n(C)c3ccccc3c21` was run?
Its Potency is “inactive”.

Which Potency does the source give for `COC(=O)c1cc(NC(=O)CCS(=O)(=O)c2cc(Br)cc3c2N(C(=O)C2CC2)CC3)cc(C(=O)OC)c1` here?
The Potency was “inactive”.

How did the Potency turn out when `COc1ccc(OCC(=O)Nc2cccc(C(=O)OCc3cc(=O)n4nc(C)sc4n3)c2)cc1` was run?
The Potency was “inactive”.

`COC(=O)C1=C(c2ccc(F)cc2OCc2ccccc2)C[C@@H]2CC[C@H]1N2C(=O)NCc1ccc(OC)c(OC)c1` was tested. Which Potency did it give?
The Potency was “inactive”.

`CC1CSc2nnc(CCc3ccccc3)n21` (stereo not given) was tested. Which Potency did it give?
Its Potency is “inactive”.

Which Potency does the source give for `CC(=O)CCS(=O)(=O)c1ccc(C)c(C)c1` here?
The Potency was 50.1 µM (active).

Which Potency does the source give for `COc1ccc(C)cc1Nc1nc2ccccc2c2nnc(C)n12` here?
The Potency was “inactive”.

With `CCCCc1nn2c(=O)cc(COC(=O)c3ccc(NC(=O)c4ccccc4C)cc3)nc2s1` as the molecule, how does the Potency read?
Its Potency is “inactive”.

`O=C(O)c1ccc(S(=O)(=O)N2CCC(Cc3ccccc3)CC2)cc1` was tested. Which Potency did it give?
Its Potency is “inactive”.

How did the Potency turn out when `COc1cccc(CN2CCc3nc(SCC(=O)Nc4ccccc4)[nH]c(=O)c3C2)c1` was run?
The Potency was “inactive”.

For `O=C(NCc1ccccn1)c1ccc2nc(-c3ccco3)c(-c3ccco3)nc2c1`, which Potency is on record?
Its Potency is 0.891 µM (active).

How did the Potency turn out when `Cc1ccc(C(=O)N2c3ncnn3C3(CCCCC3)[C@@H]3CCCC[C@@H]32)cc1` was run?
Its Potency is “inactive”.

How did the Potency turn out when `CC1=C(c2ccc(Cl)cc2)S(=O)(=O)N=C1N1CCN(c2cc(C)ccc2C)CC1` was run?
The Potency was “inactive”.
